Screening data: PubChem BioAssay, National Center for Advancing Translational Sciences (NCATS)
PI5P4Ka inh: qHTS for Inhibitors of phosphatidylinositol 5-phosphate 4-kinase (PI5P4K); Phosphatidylinositol 5-phosphate 4-kinase type-2 alpha (Homo sapiens), P48426; PI5P4Kalpha enzyme, ADP-Glo luminescence, 60 min; stronger effect = lower value; max response, %; actives 1.2% (n = 330,000); AID 652105, 2013; active means max response of -50% or lower; inconclusive means between -30% and -50%; inactive means -30% or higher; further: value at the top dose of about 77 µM
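Luminescence from ADP-Glo served as readout of PI5P4Kalpha activity in a qHTS format. Reaction: enzyme, substrate, compound, ATP at 5 microM final, 60 min at RT.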
POLB inh: qHTS Assay for Inhibitors of DNA Polymerase Beta; Pol beta primer extension/strand displacement, fluorescence kinetic; Potency, µM (series often up to 114 µM), actives largely listed as inhibitors; actives 1.3% (n = 340,000)
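10 nM enzyme + cpd, 15 min RT; start with substrate 50 nM final; read 0 min and after 10 min RT. Corrected, normalized data; 4-parameter Hill curve fit.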
Pol eta inh: qHTS for Inhibitors of Polymerase Eta; AID 588591, 2011; actives 1.2% (n = 390,000); recombinant Pol eta, fluorescent DNA replication assay; Potency, µM (series often up to 114 µM), usual class: inhibitors; DNA polymerase eta (Homo sapiens), Q9Y253
Target sequence (Q9Y253 whole entry, looked up): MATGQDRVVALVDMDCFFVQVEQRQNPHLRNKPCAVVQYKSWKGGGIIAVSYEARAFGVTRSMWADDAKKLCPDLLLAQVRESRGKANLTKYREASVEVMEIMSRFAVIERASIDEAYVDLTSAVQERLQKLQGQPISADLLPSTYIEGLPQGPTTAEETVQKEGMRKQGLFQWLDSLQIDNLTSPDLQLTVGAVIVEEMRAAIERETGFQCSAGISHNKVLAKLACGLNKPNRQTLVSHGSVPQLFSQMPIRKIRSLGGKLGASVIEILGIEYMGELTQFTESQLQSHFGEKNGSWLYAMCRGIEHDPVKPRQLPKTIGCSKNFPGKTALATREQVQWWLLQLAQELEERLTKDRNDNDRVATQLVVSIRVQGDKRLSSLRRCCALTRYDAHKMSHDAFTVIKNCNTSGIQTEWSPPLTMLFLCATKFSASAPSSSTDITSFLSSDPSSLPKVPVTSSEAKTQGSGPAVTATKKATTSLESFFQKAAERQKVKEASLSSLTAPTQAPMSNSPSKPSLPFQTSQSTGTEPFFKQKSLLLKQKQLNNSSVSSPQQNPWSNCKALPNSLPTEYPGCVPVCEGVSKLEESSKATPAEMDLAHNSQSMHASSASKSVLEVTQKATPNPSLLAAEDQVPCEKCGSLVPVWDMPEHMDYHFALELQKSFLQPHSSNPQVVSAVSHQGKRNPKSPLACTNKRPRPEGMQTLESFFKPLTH
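Pol eta at 10 nM preincubated with compounds 15 min at room temperature; reaction started with fluorescent substrate (50 nM final) and read kinetically at 0 and 10 min.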
WRN inhibitor: qHTS for Inhibitors of WRN Helicase. Bifunctional 3'-5' exonuclease/ATP-dependent helicase WRN (Homo sapiens), Q14191. WRN helicase unwinding, fluorescent forked duplex, kinetic. Potency, µM (series often up to 114 µM), most hits filed as inhibitors. actives 0.46% (n = 360,000); further: nearly all actives have a fitted effect of over 55% in size
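Kinetic red-fluorescence monitoring (525/598 nm) tracks WRN helicase activity after 100 nM fluorophore-quencher forked duplex and 2 mM ATP are added to 20 nM enzyme pretreated 15 min at room temperature with compound.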
Pol kappa inh: qHTS for Inhibitors of Polymerase Kappa. DNA polymerase kappa (Homo sapiens), Q9UBT6. purified Pol kappa, fluorescent DNA synthesis assay, 10 min. Potency, µM (doses to about 107 µM), hits mostly inhibitors. actives 0.53% (n = 400,000)
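First, compounds were pin-transferred onto 10 nM Pol kappa. After 15 min at room temperature, substrate was added to 50 nM final. Fluorescence was then measured kinetically at 0 and 10 min.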
Pol iota inh: qHTS for Inhibitors of Polymerase Iota | Pol iota fluorescent replication assay, 10 min | Potency, µM (highest dose often 115 µM), usual class: inhibitors | actives 1% (n = 390,000)
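Fluorescent replication assay read twice, at 0 min and 10 min after adding 50 nM (final) substrate. Enzyme (10 nM) and compounds were first incubated 15 min at room temperature; enzyme-free buffer wells were negative controls.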
Numbers stand for hits; ! = not confirmed by another sample; [ ] = dose if it differs, or a comment. Most compounds without a hit are left out; they make up all but 2.8% or so of the library. Unless noted, the call rests on the fitted dose curve; in most records, active means well fitted curve in the direction sought with a large enough effect; inconclusive means small, poorly fitted or top-dose-only effect, or another doubt; inactive means no such curve, though single readings can be large; an effect the other way counts as inactive or inconclusive.

`COCc1cc(C)nc(SCC(=O)c2ccc(O)c(O)c2)c1C#N` gave POLB inh inconclusive, Pol eta inh 45µM, WRN inhibitor inconclusive, Pol kappa inh inconclusive and Pol iota inh 22µM.
For COc1cccc(NS(=O)(=O)c2ccc(S(=O)(=O)N3CCCC3)cc2)c1 the results were PI5P4Ka inh inactive, Pol eta inh inactive, WRN inhibitor inactive, Pol kappa inh inactive and Pol iota inh inactive.
`COc1ccc(CN2CCn3ncc(C(=O)Nc4ccccc4)c3C2=O)cc1` gave PI5P4Ka inh inactive, POLB inh inactive, Pol eta inh inactive, WRN inhibitor inactive, Pol kappa inh inactive and Pol iota inh inactive.
For Cc1cc(-c2ccco2)c(C#N)c2nc3ccccc3n12 the results were PI5P4Ka inh inconclusive, POLB inh 8.91µM, Pol eta inh 10µM, WRN inhibitor inactive, Pol kappa inh inconclusive and Pol iota inh inconclusive.
Screening CC1=Nc2cc(C(=O)O)ccc2Sc2ccc(Br)cc21 returned PI5P4Ka inh inactive, POLB inh inactive, Pol eta inh 50µM, WRN inhibitor inactive, Pol kappa inh inconclusive and Pol iota inh inconclusive.
COc1ccc(-c2cn3c(n2)sc2cc(C(=O)NCCc4ccccc4)ccc23)cc1 was read as POLB inh inactive, Pol eta inh inactive, Pol kappa inh inactive and Pol iota inh inactive.
CCOc1ccccc1CNc1ccc2cc(S(=O)(=O)N3CCC(C)CC3)ccc2n1 was read as POLB inh inactive, Pol eta inh inactive, Pol kappa inh inactive and Pol iota inh inactive.
For O=C(CCN1Cc2ccccc2C1)c1ccc2c(c1)OCCO2 the results were POLB inh inactive, Pol eta inh inactive, WRN inhibitor inactive, Pol kappa inh inactive and Pol iota inh inactive.
Screening COC(=O)c1cn(-c2ccccc2)nc1C(=O)OC returned POLB inh inactive, Pol eta inh inactive, WRN inhibitor inactive, Pol kappa inh inactive and Pol iota inh inactive.
`CCCCC(=O)Nc1nnc(S(=O)(=O)N(C)Cc2ccccc2)s1` gave POLB inh inactive, Pol eta inh inactive, Pol kappa inh inactive and Pol iota inh inactive.
Screening COc1ccc(Cl)cc1C(=O)Nc1sc2c(c1C(=O)OC(C)C)CCCC2 returned POLB inh inactive, Pol eta inh inactive, Pol kappa inh inactive and Pol iota inh inconclusive.
Screening COc1ccc(CN2CCC(Oc3cc(C(=O)NC4CC4)ccc3OC)CC2)c(O)c1 returned PI5P4Ka inh inactive, POLB inh inactive, Pol eta inh inactive, WRN inhibitor inactive[11.6 µM], Pol kappa inh inconclusive and Pol iota inh 79µM.
CCN(CC)CCOC(=O)c1ccc(N/C=C(/C#N)c2nc(-c3ccc(OC)cc3)cs2)cc1 was read as PI5P4Ka inh -68.6, POLB inh inconclusive, Pol eta inh inactive, WRN inhibitor inconclusive, Pol kappa inh inactive and Pol iota inh inactive.
`Cc1ccnc(NS(=O)(=O)c2ccc(N3C(=O)c4c(Cl)c(Cl)c(Cl)c(Cl)c4C3=O)cc2)n1` gave PI5P4Ka inh inactive, POLB inh inactive, Pol eta inh 79µM, WRN inhibitor inactive[11.6 µM], Pol kappa inh inactive and Pol iota inh inactive.
`COc1ccc(C(=O)Nc2ccc(-c3n[nH]c(=S)o3)cc2)cc1` gave PI5P4Ka inh -55, POLB inh inactive, Pol eta inh inactive, WRN inhibitor inactive, Pol kappa inh inactive and Pol iota inh inconclusive.
CCc1ccc(-c2nc3c(c(SCc4ccc(F)cc4)n2)Cc2c(CO)cnc(C)c2O3)cc1 was read as POLB inh inactive, Pol eta inh inactive, Pol kappa inh inactive and Pol iota inh inactive.
For Cc1cc(C(=O)O)ccc1-c1ccc(/C=C2\NC(=O)N(Cc3ccccc3Cl)C2=O)o1 the results were PI5P4Ka inh -67, POLB inh 14µM, Pol eta inh 4.5µM, WRN inhibitor 50µM, Pol kappa inh 22µM and Pol iota inh 5.6µM.
Cc1cccc(C(=O)Nc2nnc(S(=O)(=O)N3CCC(C)CC3)s2)c1 was read as PI5P4Ka inh inactive, POLB inh inactive, Pol eta inh 79.4µM!, WRN inhibitor inactive, Pol kappa inh inactive and Pol iota inh inactive.
`COc1cc(/C=C(\C#N)c2nc3ccccc3[nH]2)cc(Cl)c1OCc1ccccc1Cl` gave POLB inh 3.16µM, Pol eta inh inconclusive, Pol kappa inh inactive and Pol iota inh inactive.
Screening O=C(NCCC1=CCCCC1)c1coc(=O)c(Br)c1 returned PI5P4Ka inh inactive, POLB inh inactive, Pol eta inh inactive, WRN inhibitor inactive, Pol kappa inh inactive and Pol iota inh inconclusive.
Screening Cc1ccc([N+](=O)[O-])cc1S(=O)(=O)N1CCn2cccc2C1c1ccccc1 (stereo not given) returned POLB inh inactive, Pol eta inh inactive, Pol kappa inh inactive and Pol iota inh inactive.
Screening O=C(CCS(=O)(=O)c1ccccc1)Nc1ccc(Cl)cn1 returned PI5P4Ka inh inactive, POLB inh 31.6µM, Pol eta inh inactive, WRN inhibitor inactive, Pol kappa inh inactive and Pol iota inh inactive.
CCn1cc(/C=N/NC(=O)COc2cccc3cccnc23)c2ccccc21 was read as PI5P4Ka inh inactive, POLB inh 13µM, Pol eta inh inconclusive, WRN inhibitor inconclusive, Pol kappa inh inactive and Pol iota inh inconclusive.
`COc1ccc(C(=O)Nc2c(N)nc(SCC(=O)Nc3ccc(NC(C)=O)cc3)[nH]c2=O)cc1` gave PI5P4Ka inh inactive, POLB inh 35µM, Pol eta inh inconclusive, WRN inhibitor inactive, Pol kappa inh inconclusive and Pol iota inh 79µM.
For COc1ccc(S(=O)(=O)N2CCOCC2)cc1NC(=O)c1cc2c(s1)CCCC2 the results were PI5P4Ka inh inactive, POLB inh inactive, Pol eta inh inactive, WRN inhibitor inactive, Pol kappa inh inactive and Pol iota inh inactive.
O=C(O)CSc1ncnc2scc(-c3ccccc3)c12 was read as PI5P4Ka inh -76, POLB inh inactive, Pol eta inh inactive, WRN inhibitor inactive, Pol kappa inh inactive and Pol iota inh inactive.
Screening COc1ccc(CCNc2c3ccccc3nc3ccccc23)cc1OC returned PI5P4Ka inh inactive, POLB inh 6.3µM, Pol eta inh inconclusive, WRN inhibitor inactive[11.6 µM], Pol kappa inh inconclusive and Pol iota inh inconclusive.
Cc1ccc(Cn2c(C)c3cnn(CC(=O)N4CCN(c5ccc(F)cc5)CC4)c(=O)c3c2C)cc1 was read as POLB inh inactive, Pol eta inh inactive, Pol kappa inh inactive and Pol iota inh inactive.
CCN1/C(=C/c2cc[n+](CCCS(=O)(=O)[O-])c3ccccc23)Sc2ccccc21 was read as PI5P4Ka inh inactive, POLB inh inconclusive, Pol eta inh inactive, WRN inhibitor inactive, Pol kappa inh inactive and Pol iota inh inconclusive.
